Screening results (PubChem BioAssay)
Cycloheximide cs – Cycloheximide Counterscreen for Small Molecule Inhibitors of Shiga Toxin | cell reporter, cycloheximide protein synthesis inhibition counterscreen | actives 12% (n = 300,000) | max response, %; in the data active = max response mostly above about 13%, no sharp cut-off; inactive = mostly below about 14%; also: read at 38.3 µM for the half of the compounds with a filed dose; 0% is about no effect
AmpC inh no detg – qHTS Inhibitors of AmpC Beta-Lactamase (assay without detergent). Potency, µM (series often up to 57.1 µM), inactives show top-dose activity change, negative = inhibition, hits mostly inhibitors. AmpC nitrocefin hydrolysis, absorbance 480 nm, 0.0001% Triton. P00811. actives 0.52% (n = 330,000);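 also: potency is read from the fitted curve at half-maximal effect; plate controls were no compound for no effect and no enzyme for full effect; nearly all actives have a fitted effect of over 20% in size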
Target sequence (P00811 whole entry, looked up): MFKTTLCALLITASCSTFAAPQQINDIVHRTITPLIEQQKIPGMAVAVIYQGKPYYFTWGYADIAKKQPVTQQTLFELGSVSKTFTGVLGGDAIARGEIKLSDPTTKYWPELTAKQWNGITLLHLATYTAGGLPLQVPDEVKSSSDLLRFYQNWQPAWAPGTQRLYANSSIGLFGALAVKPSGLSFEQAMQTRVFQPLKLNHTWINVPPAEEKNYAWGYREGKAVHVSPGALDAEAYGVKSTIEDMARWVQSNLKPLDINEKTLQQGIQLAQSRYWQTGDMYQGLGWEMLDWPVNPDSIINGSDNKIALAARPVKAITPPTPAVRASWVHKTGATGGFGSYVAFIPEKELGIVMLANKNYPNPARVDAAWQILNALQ
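AmpC (5.3 nM in the dispensed reagent) in 20 mM phosphate pH 7.0 with 0.01% (detergent screen) or 0.0001% Triton X-100 was preincubated with compounds for 15 min at room temperature. Nitrocefin was then added from an 800 uM solution, and hydrolysis was followed at 480 nm.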
AmpC inh detg – qHTS Inhibitors of AmpC Beta-Lactamase (assay with detergent); P00811; AmpC hydrolysis of nitrocefin, absorbance 480 nm, 0.01% Triton; Potency, µM (doses to about 114 µM), for inactives: top-dose activity change, negative = inhibition, most hits filed as inhibitors; actives 0.041% (n = 370,000);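 also: potency is read from the fitted curve at half-maximal effect; 0% = no-compound wells and -100% = no-enzyme wells; nearly all actives have a fitted effect of over 25% in size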
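20 mM phosphate pH 7.0 + 0.01% (detergent screen) or 0.0001% Triton X-100; 5.3 nM AmpC reagent; cpd preinc 15 min RT; nitrocefin (800 uM stock) to start; A480 q20 s × 4 min; Activity was normalised to no-enzyme and no-compound control wells.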
Shiga toxin inh – A qHTS for Small Molecule Inhibitors of Shiga Toxin; Vero cells, Shiga toxin protein synthesis inhibition reporter; inhibition, % at 38.7 µM; actives 9.2% (n = 290,000); in the data active = inhibition mostly above about 28%, no sharp cut-off; inactive = mostly below about 43%; also: 0% is about no effect
AMA1-RON2 inh – qHTS for Inhibitors of AMA1-RON; Towards Development of Antimalarial Drug Lead: Primary Screen; Plasmodium falciparum AMA1 (3D7) - RON2 peptide interaction; AlphaScreen AMA1-biotinylated RON2 peptide binding; Potency, µM (doses to about 58.2 µM), for the others: at the top dose activity change, negative = inhibition, most hits filed as inhibitors; actives 0.2% (n = 360,000);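 also: potency is read from the fitted curve at half-maximal effect; 0% = vehicle wells and -100% = peptide control; nearly all actives have a fitted effect of over 45% in size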
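AMA1 (3D7) with his tag at 25 nM final met compounds first, then biotinylated RON2 peptide at 25 nM; detection used donor plus acceptor beads, 10 µg/mL apiece, read by AlphaScreen after 30 min at room temperature.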
SARS PLpro yeast – qHTS of Yeast-based Assay for SARS-CoV PLP; Potency, µM (highest dose often 32.9 µM), without a hit: at the highest dose activity, positive = growth rescue, most hits filed as activators; S. cerevisiae expressing SARS-CoV PLpro, growth rescue; actives 0.19% (n = 330,000); AID 485353, 2010; calls by dose curve; also: potency is read from the fitted curve at half-maximal effect; 0% is about no effect; nearly all actives have a fitted effect of over 55% in size
* = called active by the depositor; ? = inconclusive; . = no result given; + = active, no number; [ ] = another dose, or the depositor's remark. The sample as a whole holds a higher share of hits than the screen did. Unless noted, calls follow the shape of the dose curve; as a rule, active = well fitted curve in the direction sought with a large enough effect; inconclusive = small, poorly fitted or top-dose-only effect, or another doubt; inactive = no such curve, though single readings can be large; an effect the other way counts as inactive or inconclusive.

SMILES | Cycloheximide cs | AmpC inh no detg | AmpC inh detg | Shiga toxin inh | AMA1-RON2 inh | SARS PLpro yeast
CCCCN(C)C(=O)c1ccc(CS(=O)(=O)c2ccccc2C)o1 | 1 | 1% | 0% | -5 | -2% | 24%
CN(Cc1ccccc1)Cc1c[nH]c2ccccc12 | -5 | -21% | -9% | -26 | 6% | 0%
CCSc1nc(=S)n(-c2ccccc2)c(C)c1C(C)=O | -4 | -9% | -11% | -10 | -12% | 4%
COc1ccc(OCc2cc(C(=O)N3CCC(c4ccccc4)CC3)no2)c(Cl)c1 | 78* | -12% | -2% | 106* | -28% | 4%
COc1ccc(NC(=O)N/C=C/c2ccccc2)cc1 | 35* | -34% | -3% | 103* | -9% | -6%
O=C(c1ccco1)N1CCN(c2c([N+](=O)[O-])nn(-c3ccc(Cl)cc3)[n+]2[O-])CC1 | 9 | -8% | -7% | -9 | ? | ?
CCOC(=O)c1ccc(NC(=O)Cn2nnc(-c3ccccc3F)n2)cc1 | -7 | 35µM* | -2% | -15 | 11%[11.6 µM] | 9%
CC1CCCCN1CC(=O)NC(=O)NCc1ccccc1 (configuration not stated) | 0 | -19% | -1% | 12 | -7% | 25%
COc1ccc(CN2CCN(C(=O)c3cccc4ccccc34)CC2)c(OC)c1OC | -1 | 79% | ? | -6 | -29% | -1%
CN(C)CCN(C(=O)c1ccc(S(=O)(=O)N(C)c2ccccc2)cc1)c1nc2cc3c(cc2s1)OCCO3 | 22* | -2% | 2% | 61* | -22% | 0%
C=CCn1c(NC(=O)c2ccccc2)nc2ccccc21 | 43* | -28% | 3% | 53* | 89% | -4%
CCOC(=O)c1[nH]c2ccccc2c1NC(=O)Nc1ccc(OC)cc1 | 9.9* | -2% | 1% | 11 | -3% | 0%
CCOC(=O)C1=C(O)/C(=C\c2cccs2)N=C1C | -1 | -6% | ? | -13 | 10% | -14%
COc1ccc(C(=O)NCc2cn3c(C)csc3n2)cc1OC | -1 | -14% | -1% | 12 | -4% | 6%
Cc1ccc(-c2nc3cccnc3s2)cc1NS(C)(=O)=O | 33* | -28% | 5% | 62* | 6% | 0%
COC(=O)N/N=C(\C)c1cccs1 | 11* | -10% | -11% | 17 | -6% | 1%
CC(Sc1nncn1C)C(=O)Nc1nnc(-c2ccccc2)s1 (configuration not stated) | 23* | -11% | ? | 46* | 0% | -4%
CCn1cnc2cc(NCc3cccs3)ccc21 | 31* | -18% | -5% | 188* | 11% | -2%
Cc1ccc(C(=O)c2oc3nc(C)cc(C)c3c2N)cc1 | 13 | -23% | ? | 6 | 12% | -1%
Cc1c(Cl)cccc1NC(=O)c1cc(-c2cccc(Cl)c2)on1 | . | . | 23% | . | . | .
O=C(Nc1ccccc1)O[C@@H]1C[C@H]2CCC(=O)N3CC[C@@H](C1)[C@@H]23 | 31* | -1% | ? | 38* | . | -10%
O=C(Nc1ccccc1F)c1ccc(OCc2ccccc2)cc1 | 49* | -19% | ? | 86* | -7% | -8%
Cc1[nH]c2ccccc2c(=O)c1C(=O)/C=C/c1ccccc1 | -2 | -37% | 5% | -25 | -20% | -3%
Fc1ccc(N/N=C/C=C/c2ccccc2)c(F)c1 | 32* | -55% | -15% | 34* | -5% | -39%
Cc1ccc(NC(=O)c2cnccn2)c(C)c1 | 21* | -9% | 1% | 38* | -6% | -5%
SMILES | Cycloheximide cs | AmpC inh no detg | AmpC inh detg | Shiga toxin inh | AMA1-RON2 inh | SARS PLpro yeast
N#C/C(=C/c1cn(-c2ccccc2)nc1-c1cccc(S(=O)(=O)N2CCCC2)c1)C(=O)NCc1ccco1 | 9 | -46% | -10% | 34* | -9% | -1%
N#C/C(=C/c1ccc(C(=O)O)cc1)C(=O)NCc1ccccc1 | -1 | -9% | 0% | -8 | 2% | -2%
COc1ccc(/C=C/C(=O)NC(=S)N2CCCCC2)cc1OC | 1 | -15% | -10% | -6 | 108% | 2%
Cc1occc1C(=O)N/N=C/c1ccc(OCc2ccccc2)cc1 | 45* | -40% | -4% | 63* | -2% | -2%
CC(C(=O)Nc1ccc2c(c1)OCCO2)n1nnc(-c2ccccc2)n1 (configuration not stated) | -3 | -12% | -7% | 1 | 1% | -1%
CC(C)COc1ccc(C(=O)N/N=C/c2ccoc2)cc1 | 27* | -21% | -12% | 83* | 58% | -4%
c1ccc2c(c1)oc1c(NCC3CCCO3)ncnc12 (configuration not stated) | 34* | -6% | -2% | 54* | 1% | 0%
COc1ccc(-c2cnnc(N/N=C/c3ccc(O)c(O)c3)n2)cc1 | 30* | -16% | ? | 32 | -23% | 28%
COc1ccccc1N1CCN(C(=O)CSc2nc(N)cc(=O)[nH]2)CC1 | -3 | 11% | -9% | 2 | -12% | -1%
Cc1ccc(/C=N/NC(=O)c2c(C)nc3ccc(Br)cn23)cc1 | -1 | -21% | -13% | -2 | 9% | 7%
COCCCN=C1NN=C(c2cc(C)n(-c3ccccc3)c2C)CS1 | 34* | 20% | -2% | 62* | -6% | ?
O=C(NCC(c1cccs1)N1CCOCC1)c1ccccc1NS(=O)(=O)c1cccc([N+](=O)[O-])c1 (configuration not stated) | -3 | -38% | -11% | -5 | -3% | -1%
CCOC(=O)c1cccc(NC(=O)c2cnn(-c3ccccc3)c2-n2cccc2)c1 | . | . | 19% | . | . | .
O=C(CN1CCSc2ccccc21)NCCCc1ccccc1 | 37* | -3% | -5% | 86* | -39% | 0%
COc1ccc(N2CCN(C(=O)c3ccc4nc(N5CCC(C)CC5)sc4c3)CC2)cc1 | . | . | 1% | . | . | .
O=C(CN1C(=O)NC2(CCCCC2)C1=O)N1CCOCC1 | . | -20% | 1% | . | 1% | 1%
COc1cc2c(cc1OC)C(c1ccc([N+](=O)[O-])cc1)NCC2 (configuration not stated) | -4 | -14% | -14% | -18 | -6% | 7%
CC(=O)c1cccc(Nc2nc(-c3cccnc3)cs2)c1 | 51* | -34% | -19% | 58* | -10% | -14%
CCN(CC)c1ccc(NC(=O)c2c(OC)cccc2OC)c(C)c1 | 9 | . | -3% | -17 | 9% | .
O=C(NCCC1=CCCCC1)c1cc2c(s1)CS(=O)(=O)C2 | 17* | -24% | ? | 25* | 6% | 5%
